Bioassay records: PubChem, Broad Institute
aSyn 5UTR act – Activators via SNCA 5'UTR binding, MLPCN. alpha-synuclein 5'UTR reporter, activators screen. activity score, % (tested at 7.5 µM), hits read low. actives 7.1% (n = 300,000); in the data active means activity score below about -60%
Of the large screens only hits and unclear results are named; the others gave an inactive call. Not all results are given here.

FC(F)Sc1ccc(NC(=S)NC2CCCC2)cc1	aSyn 5UTR act -105
Nc1nc(Nc2ccccc2)nc2ccccc12	aSyn 5UTR act -82
Fc1ccc(NC(=S)N/N=C/c2ccc(F)c(F)c2)cc1	aSyn 5UTR act -65
c1c2c(cc3sc(N4CCOCC4)nc13)OCO2	aSyn 5UTR act -64
COc1ccc(C(=O)CCc2ccccc2)c(O)c1	aSyn 5UTR act -107
O=C1C=C(c2ccccc2)C[C@H](c2cccs2)[C@H]1n1nnc([N+](=O)[O-])n1	none
Cc1nn(-c2ccc(N3CCCCC3)nn2)c(C)c1CCC(=O)Nc1ccc(F)c(F)c1	aSyn 5UTR act -66
CCCc1noc(-c2ccc(-c3ccccc3)cc2)n1	aSyn 5UTR act -112
Fc1cccc(NC(=S)NNc2ccccc2)c1	aSyn 5UTR act -139.9
N/C(=N\OC(=O)c1ccc2c(c1)OCO2)c1cccc(Br)c1	aSyn 5UTR act -146
CCOc1cc(/C=C2\SC(=S)N(Nc3ccccc3)C2=O)ccc1O	aSyn 5UTR act -165
COc1ccccc1Oc1ccc(N/C=C/C(=O)c2ccc(C)o2)cc1	aSyn 5UTR act -89
COc1c(OC(C)=O)ccc(/C=C/c2ccc3cccc(OC)c3n2)c1[N+](=O)[O-]	aSyn 5UTR act -146
C/C=C/c1ccc(OCC(=O)OCc2csc(Nc3ccc(C)cc3)n2)c(OC)c1	aSyn 5UTR act -176.8
Nc1nc(SCc2ccccc2)[nH]c(=O)c1-c1ccccc1	aSyn 5UTR act -99
C(=N\Nc1nc2ccccc2[nH]1)/c1cccc2nccnc12	none
Cc1ccc(/C=C/C(=O)NCCc2ccccc2)o1	aSyn 5UTR act -99
COc1ccc(NC(=O)Cc2ccccc2)cc1	aSyn 5UTR act -100.9
Cc1ccc2c3c(cccc13)-c1ccccc1C2=O	aSyn 5UTR act -110.6
CCOc1ccc(OCc2cccc(C(=O)N3CCOCC3)c2)cc1	none
CCCCOC(=O)CSc1nc2c(cc1C#N)C(=O)CC(C)(C)C2	aSyn 5UTR act -133
O=c1[nH]c(=O)c2nc3c4ccccc4c4ccccc4c3nc2[nH]1	aSyn 5UTR act -69.8
Cc1cccc2c1cnn2C(=O)Nc1ccc(Br)cc1F	aSyn 5UTR act -156.3
O=C1c2ccccc2NC(c2ccccc2Cl)N1N=C1CCCCCC1 (centres undefined)	aSyn 5UTR act -179
Cc1c(C(=O)Nc2ccccc2)sc2nc[nH]c(=O)c12	aSyn 5UTR act -72.0
COc1cccc(OCc2cc(C(=O)N(C)CCOc3ccc(C)cc3)no2)c1	aSyn 5UTR act -133
CCC(=O)c1ccc(OC(=O)N2CCOCC2)cc1	aSyn 5UTR act -70
Brc1ccccc1-c1nnc(-c2cccnc2)o1	aSyn 5UTR act -106.5
CCCn1c(C)cc(C(=O)CSc2nc3ccccc3c(=O)n2Cc2ccco2)c1C	aSyn 5UTR act -218.9
Cc1ccc(O)c(NC(=O)c2cc(-c3ccccc3Cl)on2)c1	aSyn 5UTR act -173
Cc1sc2c(c1C)CN(C(C)(C)C)CN2C(=O)c1ccccc1	aSyn 5UTR act -64
COc1cccc(COc2ccc3c(C)c(Cc4ccccc4)c(=O)oc3c2)c1	aSyn 5UTR act -67
Clc1ccc(CN=C2Nc3ccccc3CS2)cc1	aSyn 5UTR act -181.7
CCn1cc(C(=O)O)c(=O)c2cnc(N3CCN(C(=S)Nc4ccccc4Cl)CC3)nc21	aSyn 5UTR act -112
O=C(COc1ccc2ccc(=O)oc2c1)c1ccccc1	aSyn 5UTR act -102
Cc1ccc(-c2nn(-c3ccccc3)cc2CO)o1	aSyn 5UTR act -82
CC1CCc2c(sc3ncn(CCO)c(=O)c23)C1 (centres undefined)	aSyn 5UTR act -116
CCC(=O)Nc1nnc(/C=C/c2ccc(OC)cc2)s1	aSyn 5UTR act -141.2
CCOC(=O)c1cnc2cc(-c3ccc(Cl)cc3)nn2c1N	aSyn 5UTR act -87.0
O=C(NC1=NCCS1)c1sc2cc(F)ccc2c1Cl	aSyn 5UTR act -191
CCc1ccc(OCc2ccc(C(=O)O)o2)cc1	aSyn 5UTR act -144.7
CCCCS/C(N)=N/N=C/c1cc(C)ccc1O	aSyn 5UTR act -76.4
O=C(NCCc1ccccc1)c1ccc2c(c1)OCCCO2	none
COc1ccc(/C(C)=N/Nc2ccc(F)cc2F)c(O)c1	aSyn 5UTR act -97
O=C(Nc1ccc2c(c1)OCCO2)c1cccc(Br)c1	aSyn 5UTR act -150
COc1ccc(C(=O)Nc2ccc3c(c2)OCCO3)cc1Br	aSyn 5UTR act -255
CC(=O)Oc1ccc(C(=O)[C@H]2[C@H]3C(=O)N(c4ccc(C)cc4)C(=O)[C@H]3[C@@H]3C=CC=NN32)cc1	aSyn 5UTR act -62
CCCCN(C(=O)NC(=O)Nc1cccc(C)c1C)S(C)(=O)=O	aSyn 5UTR act -92
C/C(=N/NC(=O)c1ccco1)c1ccc(NC(=O)c2ccc(F)cc2)cc1	aSyn 5UTR act -109
O=C(Nc1nc(-c2cccs2)cs1)c1ccc(Cl)cc1	aSyn 5UTR act -88
O=C(O)c1cccc(COc2ccc3c(c2)CCC3)c1	none
Cc1ccc(Nc2nc(Cl)nc(NC(C)(C)C)n2)cc1	aSyn 5UTR act -153.8
Cc1ccc(NC(=O)NCCCN2CCCC2=O)cc1Cl	aSyn 5UTR act -66
Cc1cc(/C=N/Nc2nc(N)ncc2[N+](=O)[O-])c(C)n1-c1cccc(C(F)(F)F)c1	aSyn 5UTR act -116.9
Cc1nn(-c2ccccc2)cc1C(=S)Nc1ccccc1	aSyn 5UTR act -171
CC(=O)Oc1ccc2cc(-c3ccccc3)c(=O)oc2c1	aSyn 5UTR act -163
Cc1ccc(NC(=O)c2ccc(NCCCN3CCC(C)CC3)c([N+](=O)[O-])c2)c(C)c1	aSyn 5UTR act -63
CCOC(=O)Nc1ccc(Oc2ccccc2)cc1	aSyn 5UTR act -96
O=C(C[n+]1cc(-c2ccc(F)cc2)n2c1CCC2)Nc1nc(-c2ccccc2)cs1	aSyn 5UTR act -89
Cc1ccccc1-n1c(SCC(=O)N/N=C/c2c(C)nn(-c3ccccc3)c2C)nc2ccccc2c1=O	none
Oc1ccc(N=Nc2ccc3c(c2)OCCO3)c(O)c1	none
CCc1ccc(NC(=O)c2cnn(-c3ccccc3)c2C)cc1	aSyn 5UTR act -83
O=C1C(Cl)=C(Nc2ccccc2O)C(=O)N1c1ccccc1	aSyn 5UTR act -94
CCN(CC)C(=O)N1c2ccccc2C=Cc2ccccc21	aSyn 5UTR act -101
COc1ccccc1-c1nnc(-c2ccc(N3CCOCC3)cc2)o1	aSyn 5UTR act -106
Cc1cccnc1NC(=O)/C=C/c1ccc2c(c1)OCO2	aSyn 5UTR act -151
O=C(NCCc1ccccc1)c1cc(-c2ccco2)on1	aSyn 5UTR act -321
Cc1c(C(=O)NCC2CCCO2)oc2ccc(Br)cc12 (centres undefined)	aSyn 5UTR act -82
O=C(CCCc1ccccc1)Nc1cccc([N+](=O)[O-])c1	aSyn 5UTR act -161.1
CCOC(=O)c1c(C)[nH]c(C(=O)Nc2ccc(C)c(Cl)c2)c1C	aSyn 5UTR act -108
CC(=O)n1nc(-c2ccc(Cl)cc2)nc1NCc1ccco1	aSyn 5UTR act -117.2
O=C(CCC1CCCC1)Nc1ccc(Br)cn1	aSyn 5UTR act -197
O=C(CCCc1ccccc1)c1ccc2c(c1)OCCO2	none
CS(=O)(=O)N1N=C(c2ccc(Cl)cc2)CC1c1cccs1 (centres undefined)	aSyn 5UTR act -177.8
CC12CCC(C(=O)Nc3nc4ccccc4s3)(OC1=O)C2(C)C (centres undefined)	aSyn 5UTR act -113
O=C(c1ccco1)N1CCN(c2ccc(F)cc2)CC1	aSyn 5UTR act -79.2
O=C(c1ccccc1)c1nnc(-c2ccccc2F)o1	aSyn 5UTR act -104.3
O=[N+]([O-])c1cccc2ccc(/C=C/c3cccc(Br)c3)nc12	aSyn 5UTR act -107.1
COC(=O)/C(C#N)=C1/C=Cc2ccccc2N1	aSyn 5UTR act -99
CCn1c(SCC(=O)Nc2ccc(-c3nc4ccc(C)cc4s3)cc2)nnc1-c1ccccc1	aSyn 5UTR act -174.7
